Source: PubChem BioAssay (Tox21)
Records with an inconclusive call do not appear. The source made the active and inactive calls. Unless noted, calls follow the shape of the dose curve; as a rule, active = well fitted curve in the direction sought with a large enough effect in the repeat runs; inconclusive = weak or mixed curves; inactive = no such curve, though single readings can be large; an effect the other way counts as inactive or inconclusive.

What was measured:
[1] = target: Estrogen receptor (Homo sapiens) (UniProt P03372); experiment: qHTS assay to identify small molecule antagonists of the estrogen receptor alpha (ER-alpha) signaling pathway using the BG1 cell line in the presence of 0.1 nM 17-beta-estradiol (AID 1259244); also: nearly all actives have a fitted effect of over 50% in size
Sequence of Estrogen receptor (Homo sapiens) (P03372 whole entry, looked up): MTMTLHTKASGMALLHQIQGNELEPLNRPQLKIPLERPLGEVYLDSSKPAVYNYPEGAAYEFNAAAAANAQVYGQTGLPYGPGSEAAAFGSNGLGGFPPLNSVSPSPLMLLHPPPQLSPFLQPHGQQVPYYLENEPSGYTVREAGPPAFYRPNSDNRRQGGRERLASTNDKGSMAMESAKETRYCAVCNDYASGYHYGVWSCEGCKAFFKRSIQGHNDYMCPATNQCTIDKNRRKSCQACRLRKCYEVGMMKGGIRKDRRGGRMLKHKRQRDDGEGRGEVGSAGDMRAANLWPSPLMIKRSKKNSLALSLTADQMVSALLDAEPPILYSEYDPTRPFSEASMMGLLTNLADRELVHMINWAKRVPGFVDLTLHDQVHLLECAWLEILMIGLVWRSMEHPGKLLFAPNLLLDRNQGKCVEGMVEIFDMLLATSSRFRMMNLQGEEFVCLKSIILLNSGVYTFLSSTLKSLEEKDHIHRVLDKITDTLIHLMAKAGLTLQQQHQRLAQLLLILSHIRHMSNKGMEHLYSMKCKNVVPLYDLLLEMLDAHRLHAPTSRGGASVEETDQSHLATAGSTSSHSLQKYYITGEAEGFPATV
Method in brief: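 Seeding of stripped-serum-adapted VM7Luc4E2 cells, 24 h attachment, compound transfer, then 0.1 nM final 17beta-estradiol; after 22 h incubation, ONE-Glo reagent and luminescence reading.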

[2] = qHTS assay to identify small molecule HDAC inhibitors - cell viability counter screen (AID 1259365); also: series mostly up to about 92 µM; nearly all actives have a fitted effect of over 50% in size
Method in brief: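 Measured quantity is CellTiter-Glo luminescence from wild-type HCT-116 cells after compound incubation of 2hr at 37C, 5% CO2; reagent developed 30min at room temperature.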

[3] = qHTS assay to identify small molecule agonists of the sonic hedgehog signaling (Shh) pathway - cell viability counter screen (AID 1259366); also: nearly all actives have a fitted effect of over 50% in size
Method in brief: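 In quantitative high-throughput format, 3T3 Gli1-Luc cells were exposed to compounds for 24hr and multiplexed for viability using CellTiter-Fluor, incubated 1hr at 37C before the fluorescence read.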

[4] = qHTS assay to identify small molecule agonists of the sonic hedgehog signaling (Shh) pathway (AID 1259368; calls by dose curve;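 also: NIH/3T3-derived 3T3Gli1-Luc cells carrying a stable Gli1-driven firefly luciferase reporter; series mostly up to about 92 µM; nearly all actives have a fitted effect of over 15% in size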)
Method in brief: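 Stable NIH/3T3 Gli1-Luc reporter clone; 24 hr cpd exposure after a 4 hr settling period; luminescence endpoint.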

[5] = qHTS assay to identify small molecule antagonists of the sonic hedgehog signaling (Shh) pathway (AID 1259369; calls by dose curve; also: nearly all actives have a fitted effect of over 45% in size)
Method in brief: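 Gli1 transcriptional reporter (firefly Luc) in NIH/3T3 background, conditioned-medium activated. 24hr exposure, luminescence endpoint.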

[6] = target: Estrogen receptor beta (Homo sapiens) (UniProt Q92731); experiment: qHTS assay to identify small molecule agonists of the estrogen receptor beta (ER-beta) signaling pathway (AID 1259377; active = well fitted activation curve with a large enough effect in the signal ratio in the repeat runs, not every such curve was filed as active; the % refers to the signal ratio)
Sequence of Estrogen receptor beta (Homo sapiens) (Q92731 whole entry, looked up): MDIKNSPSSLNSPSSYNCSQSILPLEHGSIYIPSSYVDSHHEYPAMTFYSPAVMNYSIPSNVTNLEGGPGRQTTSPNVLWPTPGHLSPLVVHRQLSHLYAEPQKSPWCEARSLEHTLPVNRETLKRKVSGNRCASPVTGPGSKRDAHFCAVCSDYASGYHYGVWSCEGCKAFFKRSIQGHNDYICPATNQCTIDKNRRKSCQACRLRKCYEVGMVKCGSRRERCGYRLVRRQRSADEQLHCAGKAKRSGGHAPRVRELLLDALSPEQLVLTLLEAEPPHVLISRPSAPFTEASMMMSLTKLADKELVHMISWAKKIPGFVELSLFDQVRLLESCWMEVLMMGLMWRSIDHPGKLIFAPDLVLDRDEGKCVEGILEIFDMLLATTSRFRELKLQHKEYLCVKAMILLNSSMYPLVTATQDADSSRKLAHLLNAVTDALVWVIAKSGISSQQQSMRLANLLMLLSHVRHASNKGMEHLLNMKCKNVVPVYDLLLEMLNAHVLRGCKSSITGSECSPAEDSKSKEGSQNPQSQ
Method in brief: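 Reporter cells (HEK293T, ER-beta-UAS-bla) receive compounds or DMSO after a 6 hr pre-incubation. They then incubate 16 hr at 37C/5% CO2, and fluorescence from LiveBLAzer B/G substrate is measured after 2 hours at room temperature.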

[7] = target: Estrogen receptor beta (Homo sapiens) (UniProt Q92731); experiment: qHTS assay to identify small molecule antagonists of the estrogen receptor beta (ER-beta) signaling pathway (AID 1259378; active = well fitted inhibition curve with a large enough effect in the signal ratio in the repeat runs, not every such curve was filed as active; the % refers to the signal ratio)
Method in brief: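 ER-beta-UAS-bla HEK293T cells in 2% charcoal-stripped FBS medium treated with compound plus 1nM final 17-beta-estradiol for 16 hr at 37C. Beta-lactamase reporter read by FRET substrate fluorescence after 2 hours at room temperature.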

[8] = qHTS assay to identify small molecule phospholipidosis (PLD) inducers (AID 1259344; active = well fitted curve in the direction sought with a large enough effect; an effect the other way counts as inactive or inconclusive)
Method in brief: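 Read-out is LipidTOX Red fluorescence (ex 595/em 615) imaged in HepG2 cells after 24 h compound exposure at 37 C, with Hoechst nuclear counterstain (ex 352/em 461) allowing per-cell normalisation.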

Measured: Potency

CSc1nnc(C(C)(C)C)c(=O)[nH]1
not listed: [8]
inactive: all other assays above

NC(=O)[C@H]1O[C@@H](O)[C@H](O)[C@@H](O)[C@@H]1O
inactive: [8]

O=C1CC[C@@H](C(=O)N[C@H]2C[C@@H]2c2ccccc2)N1
inactive: [8]
